Compound activity from PubChem.
Shown are actives, neighbours in structure and some others; about 3% of the full set was active somewhere.
A549 tox-1 = Nrf2 qHTS screen for inhibitors: counterscreen for cytotoxicity | A549 ARE-Fluc cells, CellTiter-Fluor viability, 18-24 h | Potency, µM (series often up to 46 µM), most hits filed as inhibitors | 390,000 tested, 0.16% active | AID 504648, 2011
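Cytotoxicity counterscreen: CellTiter-Fluor fluorescence was measured in A549 ARE_Fluc cells after 18-24 h of compound exposure in a concentration series. The subsequent BugLite luminescent read reports ARE-luciferase activity.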
TrxR1 inh = qHTS Assay for Inhibitors of Mammalian Selenoprotein Thioredoxin Reductase 1 (TrxR1): qHTS; Thioredoxin reductase 1, cytoplasmic (Rattus norvegicus), O89049; recombinant rTrxR1, NADPH fluorescence consumption, selenite substrate; Potency, µM (top dose mostly 114 µM), actives largely listed as inhibitors; 390,000 tested, 1% active; also: nearly all actives have a fitted effect of over 65% in size
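Rat TrxR1 (90 nM in the dispensed reagent) was pre-reduced with 400 uM NADPH for 5 min at room temperature, then incubated with compound for 15 min. After 400 uM selenite was added, NADPH fluorescence (Ex 340/Em 450 nm) was followed for 8 min.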
Nrf2 block = Nrf2 qHTS screen for inhibitors; A549 ARE-Fluc reporter, luciferase luminescence, 18-24 h; Potency, µM (doses to about 46 µM), most hits filed as inhibitors; 360,000 tested, 2.1% active; AID 504444, 2011; also: nearly all actives have a fitted effect of over 60% in size
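Reporter: ARE-Fluc in A549. Exposure: 18-24 h, 37 °C, 5% CO2, 5% FBS OPTI-MEM. Readouts: fluorescent cytotoxicity (CellTiter-Fluor), then luminescent Nrf2 signal after BugLite.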
Nrf2 ARE act = qHTS of Nrf2 Activators; 410,000 tested, 0.31% active; Potency, µM (top dose mostly 46.1 µM), most hits filed as activators; AREc32 ARE-luciferase reporter (MCF7-derived line), luminescence, 24 h; also: nearly all actives have a fitted effect of over 65% in size
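Each well held 1000 AREc32 cells, which were incubated with compound for 24 hr at 37 deg C after overnight attachment, and ARE reporter activity was quantified by firefly luciferase luminescence.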
TrxR1 substrate = qHTS Assay for Substrates of Mammalian Selenoprotein Thioredoxin Reductase 1 (TrxR1): qHTS | Thioredoxin reductase 1, cytoplasmic (Rattus norvegicus), O89049 | purified TrxR1 substrate turnover, NADPH consumption readout | Potency, µM (titrated, usually from 114 µM) | 390,000 tested, 0.01% active; also: nearly all actives have a fitted effect of over 50% in size
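Rat TrxR1, dispensed at 90 nM, was prereduced with 400 uM NADPH (final) for 5 min at ~22 deg C, then incubated with compound 15 min before 400 uM selenite. A first-read NADPH fluorescence drop versus no-compound background flagged substrates.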
GALK inhibitor = qHTS Assay for Inhibitors of Human Galactokinase (GALK); P51570; Purified GALK, Kinase-Glo residual ATP luminescence; Potency, µM (doses to about 57.5 µM), actives largely listed as inhibitors; 270,000 tested, 0.007% active; AID 1868, 2009
Target sequence (P51570 whole entry, looked up): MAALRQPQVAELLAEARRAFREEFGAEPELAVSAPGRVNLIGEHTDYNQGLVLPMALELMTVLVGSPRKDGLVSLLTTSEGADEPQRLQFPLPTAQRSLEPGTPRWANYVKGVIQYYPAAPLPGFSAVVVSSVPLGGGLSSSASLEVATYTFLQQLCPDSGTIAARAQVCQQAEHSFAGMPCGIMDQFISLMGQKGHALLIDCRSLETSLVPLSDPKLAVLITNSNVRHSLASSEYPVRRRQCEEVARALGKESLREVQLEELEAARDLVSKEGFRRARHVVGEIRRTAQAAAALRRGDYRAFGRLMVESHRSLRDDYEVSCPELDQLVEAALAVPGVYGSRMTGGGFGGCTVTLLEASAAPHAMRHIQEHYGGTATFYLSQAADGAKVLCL
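Kinase-Glo Plus luminescence measured ATP left after a 1 h room-temperature reaction. The reaction used 5 nM GALK, 100 uM galactose and 35 uM ATP at pH 8.0 (20 mM HEPES, 5 mM MgCl2, 60 mM NaCl, 1 mM DTT, 0.01% BSA).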
FLuc enzyme inh = Nrf2 qHTS screen for inhibitors: Purified Fluc Biochemical Counterscreen for Hit Validation | shares compounds with Nrf2 block | purified firefly luciferase, luminescence inhibition | Potency, µM (top dose mostly 57.5 µM), usual class: inhibitors | 1,400 tested, 4% active; also: nearly all actives have a fitted effect of over 65% in size
A549 tox-2 = Nrf2 qHTS screen for inhibitors: A549 ARE-Fluc Cytotoxicity Counterscreen for Hit Validation. 1,400 tested, 2% active. shares compounds with Nrf2 block. A549 ARE-Fluc cells, cytotoxicity counterscreen. Potency, µM (top dose mostly 46.1 µM), hits mostly inhibitors;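 also: cells exposed to compounds for 18 to 24 hours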
ARE-Fluc inh = Nrf2 qHTS screen for inhibitors: Nrf2 A549 ARE-Fluc Confirmation Assay for Hit Validation | 1,400 tested, 74% active | Potency, µM (top dose mostly 46.1 µM), usual class: inhibitors | AID 720524, 2013 | shares compounds with Nrf2 block | A549 ARE-firefly luciferase reporter, luminescence; also: nearly all actives have a fitted effect of over 65% in size
Large screens that a line does not name were inactive (follow-up assays come after a bar, where shown). Calls follow the shape of the dose curve; as a rule, active = well fitted curve in the direction sought with a large enough effect; inconclusive = small, poorly fitted or top-dose-only effect, or another doubt; inactive = no such curve, though single readings can be large; an effect the other way counts as inactive or inconclusive.

Cc1ccc(C(=O)Nc2ccc(Br)c(C(F)(F)F)c2)cc1	Nrf2 block 1.64µM (not shown: A549 tox-1) | FLuc enzyme inh 6.75µM | A549 tox-2 inactive
O=C(O)CSc1ccc2nnc(-c3cccnc3)n2n1	none
CCCCCCCCCC[n+]1cccc2cc(Cl)ccc21	none (no result: A549 tox-1, Nrf2 block, Nrf2 ARE act, GALK inhibitor)
CCOc1cc2sc(N3CCC(C(=O)Nc4ccc(C)cc4)CC3)nc2cc1Br	Nrf2 block inconclusive (no result: GALK inhibitor)
Cn1nc(C(C)(C)C)cc1C(=O)NCc1cc(F)cc2c1OCOC2	Nrf2 block inconclusive | FLuc enzyme inh inactive | A549 tox-2 inactive | ARE-Fluc inh 3.7µM
COc1ccc(/C=C/C(=O)O)cc1S(=O)(=O)NCc1ccco1	none
CC(=O)Nc1cccc(C(=O)OCC(=O)NC2CCCCCCC2)c1	none (no result: GALK inhibitor)
O=C(COC(=O)c1ccccc1)Nc1ncc([N+](=O)[O-])s1	A549 tox-1 inconclusive (no result: GALK inhibitor)
CCc1c(C)nc2ncnn2c1NCCc1ccc(Cl)cc1	Nrf2 block 7.31µM | FLuc enzyme inh inactive | A549 tox-2 inactive | ARE-Fluc inh 4.61µM
CCOc1ccc(NC(=O)Cn2c(=O)n(CCCS(=O)(=O)C3CCCCC3)c(=O)c3ccccc32)cc1	none (no result: GALK inhibitor)
Cc1ccc(Cl)cc1N1CCN(C(=O)c2cc3c(=O)n(C)c4ccccc4c3n2C)CC1	Nrf2 block 4.1µM | FLuc enzyme inh inactive | A549 tox-2 inactive | ARE-Fluc inh 6.5µM
COc1ccc(OC)c(Nc2nc(-c3sc(NC(=O)C(C)(C)C)nc3C)cs2)c1	Nrf2 block 8.2µM | FLuc enzyme inh inactive | A549 tox-2 inactive | ARE-Fluc inh inconclusive
Cc1cc2c(s1)c1cnn(Cc3ccc(Br)cc3)c(=O)c1n2C	none (no result: TrxR1 inh, Nrf2 ARE act, TrxR1 substrate, GALK inhibitor)
C=C1C[C@@]23CC[C@H]4[C@@](C)(CCC[C@@]4(C)C(=O)OC4OC(CO)C(O)C(O)C4O)[C@@H]2CC[C@]1(OC1OC(CO)C(O)C(O)C1OC1OC(CO)C(O)C(O)C1O)C3 (some centres not stated)	none (no result: A549 tox-1, Nrf2 block, Nrf2 ARE act, GALK inhibitor)
Cc1ccc2c(c1)S/C(=C/c1ccc[n+](CCO)c1)N2C	Nrf2 block 1.16µM | FLuc enzyme inh inactive | A549 tox-2 inactive | ARE-Fluc inh 5.8µM
Cc1ccc(OCC(=O)N(Cc2sccc2C)C2CCS(=O)(=O)C2)cc1 (configuration not stated)	none (no result: GALK inhibitor)
C[n+]1ccc(/C=C/c2ccc([N+](C)(C)C)cc2)c2ccccc21	none (no result: A549 tox-1, Nrf2 block, Nrf2 ARE act, GALK inhibitor)
NS(=O)(=O)c1ccc(CCNc2ncnc3sccc23)cc1	Nrf2 block 1.64µM | FLuc enzyme inh inactive | A549 tox-2 inactive | ARE-Fluc inh inconclusive
Cc1ccc(CN2C(=O)N/C(=C\c3cccn3-c3cccc(C(=O)O)c3)C2=O)cc1	A549 tox-1 inconclusive, Nrf2 block 2.59µM | FLuc enzyme inh inactive | A549 tox-2 inactive | ARE-Fluc inh inactive
COc1ccc(-c2nnc(SCC(=O)Nc3ccc(C)c(C)c3)s2)cc1	none (no result: Nrf2 block, GALK inhibitor)
Cc1nn(Cc2ccc(Cl)cc2)c(C)c1NC(=O)CSc1nc2c(c(C(F)(F)F)n1)CCc1ccccc1-2	A549 tox-1 inconclusive, Nrf2 block 9.2µM | FLuc enzyme inh inactive | A549 tox-2 inconclusive | ARE-Fluc inh inconclusive
COc1ccc(S(=O)(=O)NCc2cccnc2)cc1Br	Nrf2 block 7.31µM | FLuc enzyme inh inactive | A549 tox-2 inactive | ARE-Fluc inh inconclusive
O=C(CC1NCCNC1=O)Nc1cccc(F)c1 (configuration not stated)	none (no result: GALK inhibitor)
O=C(CCC(=O)c1ccc(Oc2ccccc2)cc1)Nc1cccc(Cl)c1Cl	Nrf2 block inconclusive
O=C(CSCc1ccc(F)cc1)Nc1ccc(N2CCOCC2)cc1N1CCOCC1	none (no result: GALK inhibitor)
Cc1nc2ccc(S(=O)(=O)c3ccc4nc(C)[nH]c4c3)cc2[nH]1	none (no result: Nrf2 block)
CCN(CC)S(=O)(=O)c1cc(NC(=O)C(=O)c2c(-c3ccccc3)cc3ccccn23)ccc1C	Nrf2 block 5.2µM (no result: A549 tox-1) | FLuc enzyme inh inactive | A549 tox-2 inactive | ARE-Fluc inh inconclusive
Cc1cc(C)cc(NS(=O)(=O)c2ccc3c(c2)c(=O)n(C)c(=O)n3C)c1	Nrf2 block 8.2µM | FLuc enzyme inh inactive | A549 tox-2 inactive | ARE-Fluc inh 7.3µM
COc1cccc(-c2ncc3ccccc3c2COC(=O)N2CCCCC2)c1	Nrf2 block 5.8µM (no result: GALK inhibitor) | FLuc enzyme inh inactive | A549 tox-2 inactive | ARE-Fluc inh inconclusive
COc1ccc(CN(C)c2ccc(S(=O)(=O)N3CCN(C)CC3)cc2[N+](=O)[O-])cc1OC	Nrf2 block 1.3µM (no result: GALK inhibitor) | FLuc enzyme inh inactive | A549 tox-2 inactive | ARE-Fluc inh inconclusive
CCOC(=O)c1ccc(Nc2nc3nonc3nc2Nc2cccc(C)c2C)cc1	A549 tox-1 inconclusive, Nrf2 block 2.31µM (no result: GALK inhibitor) | FLuc enzyme inh 15.1µM | A549 tox-2 inconclusive | ARE-Fluc inh 5.8µM
COc1ccc(-c2csc(-n3cccn3)n2)cc1	Nrf2 block inconclusive
CC(=NNC(=S)N1CC2CCC(CC2)C1)c1ccncn1	A549 tox-1 16.4µM, TrxR1 inh inconclusive, Nrf2 block 1.3µM (no result: GALK inhibitor) | FLuc enzyme inh 10.7µM | A549 tox-2 inconclusive | ARE-Fluc inh 0.366µM
